Out of some 5,500 compounds screened, about 2,000 (36%) were called active. Roughly 18% stayed inconclusive and do not appear here. No stated cut-off is given here; in the data, active means normalized growth mostly below about 0.91 (no sharp cut-off); inconclusive means no clear call, values can overlap the other calls; inactive means mostly above about 0.92. Some of the results follow.
Assay: chemical genetic growth profiling, strain panel (AID 1159580);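 further: tested at 20 µM; growth read once vehicle control cultures reached saturation at 30 °C; 1 = growth at the plate median or of vehicle wells; lower values mean less growth of the strain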
Conditions: growth OD

Measured: normalized growth

C[C@]12CCC3c4ccc(OS(=O)(=O)O)cc4CCC3C1CC[C@H]2O (stereo not given in full)
inactive: S. cerevisiae deletion strains, locus YJR043C, strain POL32, hits give low values 1 | S. cerevisiae deletion strains, locus YJR066W, strain TOR1, hits give low values 0.983 | S. cerevisiae deletion strains, locus YKL009W, strain mrt4, hits give low values 0.99 | S. cerevisiae deletion strains, locus YKL068W, hits give low values 0.995 | S. cerevisiae deletion strains, locus YKL085W, strain MDH1 (second series), hits give low values 0.987 | S. cerevisiae deletion strains, locus YKL085W, strain MDH1, hits give low values 0.987 | S. cerevisiae deletion strains, locus YKL160W, strain elf1, hits give low values 0.923 | S. cerevisiae deletion strains, locus YKL190W, strain CNB1, hits give low values 1 | S. cerevisiae deletion strains, locus YKR001C, strain vps1, hits give low values 0.994 | S. cerevisiae deletion strains, locus YKR026C, strain gcn3, hits give low values 0.988 | S. cerevisiae deletion strains, locus YKR091W, strain srl3, hits give low values 0.97 | S. cerevisiae deletion strains, locus YLL001W, strain dnm1, hits give low values 0.994 | S. cerevisiae deletion strains, locus YLL026W, hits give low values 0.967 | S. cerevisiae deletion strains, locus YLL041C, strain sdh2, hits give low values 0.978 | S. cerevisiae deletion strains, locus YLR027C, strain aat2, hits give low values 0.997 | S. cerevisiae deletion strains, locus YLR039C, strain RIC1, hits give low values 0.977 | S. cerevisiae deletion strains, locus YLR058C, strain SHM2, hits give low values 0.99 | S. cerevisiae deletion strains, locus YLR102C, strain apc9, hits give low values 0.99 | S. cerevisiae deletion strains, locus YLR113W, strain HOG1, hits give low values 0.963 | S. cerevisiae deletion strains, locus YLR221C, strain rsa3, hits give low values 1.02 | S. cerevisiae deletion strains, locus YLR258W, strain gsy2, hits give low values 0.965 | S. cerevisiae deletion strains, locus YLR262C, strain YPT6 (second series), hits give low values 0.977 | S. cerevisiae deletion strains, locus YLR262C, strain YPT6, hits give low values 0.945 | S. cerevisiae deletion strains, locus YLR268W, strain sec22, hits give low values 0.973 | S. cerevisiae deletion strains, locus YLR320W, strain mms22, hits give low values 1.02 | S. cerevisiae deletion strains, locus YLR330W, strain CHS5, hits give low values 0.987 | S. cerevisiae deletion strains, locus YLR342W, strain FKS1 (second series), hits give low values 0.988 | S. cerevisiae deletion strains, locus YLR342W, strain FKS1, hits give low values 0.987 | S. cerevisiae deletion strains, locus YLR357W, strain rsc2, hits give low values 0.955 | S. cerevisiae deletion strains, locus YLR370C, strain arc18, hits give low values 0.976 | S. cerevisiae deletion strains, locus YLR371W, strain rom2, hits give low values 0.986 | S. cerevisiae deletion strains, locus YLR384C, strain iki3, hits give low values 0.959 | S. cerevisiae deletion strains, locus YLR418C, strain cdc73, hits give low values 0.973 | S. cerevisiae deletion strains, locus YML016C, strain PPZ1, hits give low values 0.993 | S. cerevisiae deletion strains, locus YML032C, strain rad52, hits give low values 0.989 | S. cerevisiae deletion strains, locus YML120C, strain ndi1, hits give low values 0.995 | S. cerevisiae deletion strains, locus YML124C, strain tub3, hits give low values 0.988 | S. cerevisiae deletion strains, locus YMR058W, strain fet3, hits give low values 0.979 | S. cerevisiae deletion strains, locus YMR078C, strain ctf18, hits give low values 0.982 | S. cerevisiae deletion strains, locus YMR125W, strain sto1, hits give low values 0.994 | S. cerevisiae deletion strains, locus YMR129W, hits give low values 0.961 | S. cerevisiae deletion strains, locus YMR205C, strain PFK2, hits give low values 1.01 | S. cerevisiae deletion strains, locus YMR223W, strain ubp8, hits give low values 0.985 | S. cerevisiae deletion strains, locus YMR231W, strain pep5, hits give low values 0.991 | S. cerevisiae deletion strains, locus YMR263W, strain SAP30, hits give low values 1 | S. cerevisiae deletion strains, locus YMR307W, strain GAS1, hits give low values 0.928 | S. cerevisiae deletion strains, locus YNL067W, strain RPL9B, hits give low values 1.02 | S. cerevisiae deletion strains, locus YNL071W, strain lat1, hits give low values 0.988 | S. cerevisiae deletion strains, locus YNL128W, strain TEP1, hits give low values 0.982 | S. cerevisiae deletion strains, locus YNL153C, strain GIM3, hits give low values 1.03 | S. cerevisiae deletion strains, locus YNL183C, strain NPR1, hits give low values 0.913 | S. cerevisiae deletion strains, locus YNL209W, strain ssb2, hits give low values 0.979 | S. cerevisiae deletion strains, locus YNL233W, strain BNI4, hits give low values 0.998 | S. cerevisiae deletion strains, locus YNL248C, strain rpa49, hits give low values 0.914 | S. cerevisiae deletion strains, locus YNL250W, strain rad50, hits give low values 0.995 | S. cerevisiae deletion strains, locus YNL271C, strain bni1, hits give low values 0.989 | S. cerevisiae deletion strains, locus YNL298W, strain CLA4, hits give low values 0.984 | S. cerevisiae deletion strains, locus YNL307C, strain MCK1, hits give low values 0.98 | S. cerevisiae deletion strains, locus YNL322C, strain KRE1 (second series), hits give low values 0.952 | S. cerevisiae deletion strains, locus YNR049C, strain mso1, hits give low values 0.953 | S. cerevisiae deletion strains, locus YNR052C, strain pop2, hits give low values 0.982 | S. cerevisiae deletion strains, locus YOL006C, strain TOP1, hits give low values 1.05 | S. cerevisiae deletion strains, locus YOL012C, strain htz1 1.45 | S. cerevisiae deletion strains, locus YOL147C, strain pex11, hits give low values 0.984 | S. cerevisiae deletion strains, locus YOR001W, strain rrp6, hits give low values 1.01 | S. cerevisiae deletion strains, locus YOR061W, strain CKA2, hits give low values 0.986 | S. cerevisiae deletion strains, locus YOR069W, strain VPS5, hits give low values 0.988 | S. cerevisiae deletion strains, locus YOR070C, strain gyp1, hits give low values 0.991 | S. cerevisiae deletion strains, locus YOR080W, strain dia2, hits give low values 0.96 | S. cerevisiae deletion strains, locus YOR083W, strain WHI5, hits give low values 0.901 | S. cerevisiae deletion strains, locus YOR106W, strain vam3, hits give low values 0.95 | S. cerevisiae deletion strains, locus YOR136W, strain idh2, hits give low values 0.988 | S. cerevisiae deletion strains, locus YOR144C, strain elg1, hits give low values 0.987 | S. cerevisiae deletion strains, locus YOR184W, strain ser1, hits give low values 0.995 | S. cerevisiae deletion strains, locus YOR231W, strain MKK1, hits give low values 0.965 | S. cerevisiae deletion strains, locus YOR265W, strain rbl2, hits give low values 0.978 | S. cerevisiae deletion strains, locus YOR270C, strain vph1, hits give low values 0.97 | S. cerevisiae deletion strains, locus YOR290C, strain snf2, hits give low values 0.951 | S. cerevisiae deletion strains, locus YOR316C, strain cot1, hits give low values 0.989 | S. cerevisiae deletion strains, locus YPL051W, strain arl3, hits give low values 0.973 | S. cerevisiae deletion strains, locus YPL078C, strain atp4, hits give low values 0.97 | S. cerevisiae deletion strains, locus YPL106C, strain sse1, hits give low values 0.955 | S. cerevisiae deletion strains, locus YPL240C, strain hsp82, hits give low values 0.984 | S. cerevisiae deletion strains, locus YPL256C, strain CLN2, hits give low values 0.981 | S. cerevisiae deletion strains, locus YPR119W, strain clb2, hits give low values 0.988 | S. cerevisiae deletion strains, locus YPR141C, strain kar3, hits give low values 0.984 | S. cerevisiae deletion strains, locus YPR163C, strain tif3, hits give low values 0.984 | S. cerevisiae deletion strains, locus YPR167C, strain met16, hits give low values 0.988 | S. cerevisiae deletion strains, strain wtn01, hits give low values 0.975 | S. cerevisiae strains, strain wild type, hits give low values 0.999
